Measurements reported in PubChem BioAssay AID1159580 (chemical genetic matrix, 2015).
Screen size: about 5,500 compounds; about 2,000 (36%) were called active. Another 18% or so got no clear call; they are omitted. Cut-off read from the data, not from the text of the source: active = normalized growth mostly below about 0.91 (no sharp cut-off); inconclusive = no clear call, values can overlap the other calls; inactive = mostly above about 0.92. The list shows a part of the results.

Experiment: chemical genetic growth profiling, strain panel (AID 1159580);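 note: tested at 20 µM; growth read once vehicle control cultures reached saturation at 30 °C; 1 = growth at the plate median or of vehicle wells; lower values mean less growth of the strain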
Settings: growth OD

Measured: normalized growth

COc1ccc(-c2c(O)c3c(OC)c4c(cc3oc2=O)OC(C)(C)C=C4)cc1
active: S. cerevisiae deletion strains, locus YLR418C, strain cdc73, active compounds read low 0.833 | S. cerevisiae deletion strains, locus YML032C, strain rad52, active compounds read low 0.901 | S. cerevisiae deletion strains, locus YNL307C, strain MCK1, active compounds read low 0.84 | S. cerevisiae deletion strains, locus YOL147C, strain pex11, active compounds read low 0.928 | S. cerevisiae deletion strains, locus YOR316C, strain cot1, active compounds read low 0.916 | S. cerevisiae deletion strains, locus YPR119W, strain clb2, active compounds read low 0.928 | S. cerevisiae deletion strains, locus YPR163C, strain tif3, active compounds read low 0.908
inactive: S. cerevisiae deletion strains, locus YJL187C, strain SWE1, active compounds read low 0.952 | S. cerevisiae deletion strains, locus YJR066W, strain TOR1, active compounds read low 0.934 | S. cerevisiae deletion strains, locus YKL009W, strain mrt4, active compounds read low 0.935 | S. cerevisiae deletion strains, locus YKL068W, active compounds read low 0.969 | S. cerevisiae deletion strains, locus YKL085W, strain MDH1 (second series), active compounds read low 0.97 | S. cerevisiae deletion strains, locus YKL085W, strain MDH1, active compounds read low 0.97 | S. cerevisiae deletion strains, locus YKL160W, strain elf1, active compounds read low 0.936 | S. cerevisiae deletion strains, locus YKR001C, strain vps1, active compounds read low 0.97 | S. cerevisiae deletion strains, locus YKR026C, strain gcn3, active compounds read low 0.947 | S. cerevisiae deletion strains, locus YKR091W, strain srl3, active compounds read low 0.954 | S. cerevisiae deletion strains, locus YLL001W, strain dnm1, active compounds read low 0.968 | S. cerevisiae deletion strains, locus YLL026W, active compounds read low 0.959 | S. cerevisiae deletion strains, locus YLL041C, strain sdh2, active compounds read low 0.942 | S. cerevisiae deletion strains, locus YLR027C, strain aat2, active compounds read low 0.965 | S. cerevisiae deletion strains, locus YLR039C, strain RIC1, active compounds read low 1.01 | S. cerevisiae deletion strains, locus YLR058C, strain SHM2, active compounds read low 0.949 | S. cerevisiae deletion strains, locus YLR102C, strain apc9, active compounds read low 0.958 | S. cerevisiae deletion strains, locus YLR113W, strain HOG1, active compounds read low 0.907 | S. cerevisiae deletion strains, locus YLR221C, strain rsa3, active compounds read low 0.962 | S. cerevisiae deletion strains, locus YLR258W, strain gsy2, active compounds read low 0.962 | S. cerevisiae deletion strains, locus YLR262C, strain YPT6 (second series), active compounds read low 0.885 | S. cerevisiae deletion strains, locus YLR262C, strain YPT6, active compounds read low 0.987 | S. cerevisiae deletion strains, locus YLR268W, strain sec22, active compounds read low 0.91 | S. cerevisiae deletion strains, locus YLR320W, strain mms22, active compounds read low 0.921 | S. cerevisiae deletion strains, locus YLR330W, strain CHS5, active compounds read low 0.96 | S. cerevisiae deletion strains, locus YLR342W, strain FKS1, active compounds read low 0.939 | S. cerevisiae deletion strains, locus YLR357W, strain rsc2, active compounds read low 1 | S. cerevisiae deletion strains, locus YLR370C, strain arc18, active compounds read low 0.95 | S. cerevisiae deletion strains, locus YLR371W, strain rom2, active compounds read low 0.98 | S. cerevisiae deletion strains, locus YLR384C, strain iki3, active compounds read low 0.954 | S. cerevisiae deletion strains, locus YML016C, strain PPZ1, active compounds read low 0.958 | S. cerevisiae deletion strains, locus YML120C, strain ndi1, active compounds read low 0.964 | S. cerevisiae deletion strains, locus YML124C, strain tub3, active compounds read low 0.96 | S. cerevisiae deletion strains, locus YMR058W, strain fet3, active compounds read low 0.961 | S. cerevisiae deletion strains, locus YMR078C, strain ctf18, active compounds read low 0.942 | S. cerevisiae deletion strains, locus YMR125W, strain sto1, active compounds read low 0.971 | S. cerevisiae deletion strains, locus YMR129W, active compounds read low 0.95 | S. cerevisiae deletion strains, locus YMR205C, strain PFK2, active compounds read low 0.909 | S. cerevisiae deletion strains, locus YMR223W, strain ubp8, active compounds read low 0.928 | S. cerevisiae deletion strains, locus YMR231W, strain pep5, active compounds read low 0.95 | S. cerevisiae deletion strains, locus YMR307W, strain GAS1, active compounds read low 1.1 | S. cerevisiae deletion strains, locus YNL067W, strain RPL9B, active compounds read low 0.967 | S. cerevisiae deletion strains, locus YNL071W, strain lat1, active compounds read low 0.922 | S. cerevisiae deletion strains, locus YNL128W, strain TEP1, active compounds read low 0.997 | S. cerevisiae deletion strains, locus YNL183C, strain NPR1, active compounds read low 0.911 | S. cerevisiae deletion strains, locus YNL209W, strain ssb2, active compounds read low 0.959 | S. cerevisiae deletion strains, locus YNL233W, strain BNI4, active compounds read low 0.965 | S. cerevisiae deletion strains, locus YNL248C, strain rpa49, active compounds read low 0.967 | S. cerevisiae deletion strains, locus YNL250W, strain rad50, active compounds read low 0.913 | S. cerevisiae deletion strains, locus YNL271C, strain bni1, active compounds read low 1 | S. cerevisiae deletion strains, locus YNL298W, strain CLA4, active compounds read low 0.962 | S. cerevisiae deletion strains, locus YNL322C, strain KRE1 (second series), active compounds read low 0.961 | S. cerevisiae deletion strains, locus YNL322C, strain KRE1, active compounds read low 0.949 | S. cerevisiae deletion strains, locus YNR049C, strain mso1, active compounds read low 0.965 | S. cerevisiae deletion strains, locus YNR052C, strain pop2, active compounds read low 0.946 | S. cerevisiae deletion strains, locus YOL012C, strain htz1 0.954 | S. cerevisiae deletion strains, locus YOR001W, strain rrp6, active compounds read low 0.969 | S. cerevisiae deletion strains, locus YOR061W, strain CKA2, active compounds read low 0.952 | S. cerevisiae deletion strains, locus YOR069W, strain VPS5, active compounds read low 0.952 | S. cerevisiae deletion strains, locus YOR070C, strain gyp1, active compounds read low 0.94 | S. cerevisiae deletion strains, locus YOR080W, strain dia2, active compounds read low 0.971 | S. cerevisiae deletion strains, locus YOR083W, strain WHI5, active compounds read low 0.953 | S. cerevisiae deletion strains, locus YOR106W, strain vam3, active compounds read low 0.971 | S. cerevisiae deletion strains, locus YOR136W, strain idh2, active compounds read low 0.959 | S. cerevisiae deletion strains, locus YOR144C, strain elg1, active compounds read low 0.942 | S. cerevisiae deletion strains, locus YOR184W, strain ser1, active compounds read low 0.971 | S. cerevisiae deletion strains, locus YOR231W, strain MKK1, active compounds read low 0.969 | S. cerevisiae deletion strains, locus YOR265W, strain rbl2, active compounds read low 0.937 | S. cerevisiae deletion strains, locus YOR270C, strain vph1, active compounds read low 0.923 | S. cerevisiae deletion strains, locus YOR290C, strain snf2, active compounds read low 0.938 | S. cerevisiae deletion strains, locus YPL051W, strain arl3, active compounds read low 0.951 | S. cerevisiae deletion strains, locus YPL078C, strain atp4, active compounds read low 0.967 | S. cerevisiae deletion strains, locus YPL106C, strain sse1, active compounds read low 1.01 | S. cerevisiae deletion strains, locus YPL240C, strain hsp82, active compounds read low 0.95 | S. cerevisiae deletion strains, locus YPL241C, strain CIN2, active compounds read low 0.938 | S. cerevisiae deletion strains, locus YPL256C, strain CLN2, active compounds read low 0.933 | S. cerevisiae deletion strains, locus YPR141C, strain kar3, active compounds read low 0.958 | S. cerevisiae deletion strains, locus YPR167C, strain met16, active compounds read low 0.94 | S. cerevisiae deletion strains, strain wtn01, active compounds read low 0.958 | S. cerevisiae strains, strain wild type, active compounds read low 0.993
